Data reported in article PMC7862700, “An all-to-all approach to the identification of sequence-specific readers for epigenetic DNA modifications on cytosine”.

Assays:
Assay in all cases: DAPPL (digital affinity profiling via proximity ligation, sequencing); 10 mM Tris-HCl pH 7.5, 50 mM NaCl, 1 mM DTT, 4% glycerol, room temperature, 30 min; GST-TFs on glutathione beads, 16-mer random dsDNA library, 0.1% formaldehyde crosslink after washing; high values mean tight binding
[1] = target: T1, FLI1 (Homo sapiens, UniProt Q01543 1-452); settings: protein: recombinant; tags: N-terminal GST; dsDNA, one strand shown
T1 sequence: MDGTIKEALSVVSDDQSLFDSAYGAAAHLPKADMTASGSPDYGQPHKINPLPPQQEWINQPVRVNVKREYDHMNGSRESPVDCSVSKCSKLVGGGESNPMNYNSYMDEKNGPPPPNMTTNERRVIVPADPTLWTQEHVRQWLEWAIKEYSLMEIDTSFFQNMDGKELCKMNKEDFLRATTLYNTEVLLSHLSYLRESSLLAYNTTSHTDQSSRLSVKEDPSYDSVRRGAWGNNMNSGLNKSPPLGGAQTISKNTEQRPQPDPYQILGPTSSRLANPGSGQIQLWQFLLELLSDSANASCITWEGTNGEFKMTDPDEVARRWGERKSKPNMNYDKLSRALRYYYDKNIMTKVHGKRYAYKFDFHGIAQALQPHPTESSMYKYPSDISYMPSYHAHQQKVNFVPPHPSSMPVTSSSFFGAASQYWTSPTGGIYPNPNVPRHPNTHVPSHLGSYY
How it was run: (§1)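 Pools of DNA-barcoded human transcription factors, expressed in yeast as GST fusions on glutathione beads and combined with a tag-only sample, were incubated with 200 nmole of a 16-mer random double-stranded DNA library. Incubation took 30 min at room temperature in Tris/NaCl/DTT/glycerol buffer and was followed by washing, 0.1% formaldehyde crosslinking, proximity ligation (BsaI/T4 ligase, 1 h, 37 °C), PCR amplification and sequencing on an Illumina NextSeq500. Binding signal is the ratio of a hexamer's read frequency for a factor to its frequency for the tag-only sample.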

[2] = target: T2, ELK1 (Homo sapiens, UniProt P19419 1-428); settings: protein: recombinant; tags: N-terminal GST; dsDNA, one strand shown
T2 sequence: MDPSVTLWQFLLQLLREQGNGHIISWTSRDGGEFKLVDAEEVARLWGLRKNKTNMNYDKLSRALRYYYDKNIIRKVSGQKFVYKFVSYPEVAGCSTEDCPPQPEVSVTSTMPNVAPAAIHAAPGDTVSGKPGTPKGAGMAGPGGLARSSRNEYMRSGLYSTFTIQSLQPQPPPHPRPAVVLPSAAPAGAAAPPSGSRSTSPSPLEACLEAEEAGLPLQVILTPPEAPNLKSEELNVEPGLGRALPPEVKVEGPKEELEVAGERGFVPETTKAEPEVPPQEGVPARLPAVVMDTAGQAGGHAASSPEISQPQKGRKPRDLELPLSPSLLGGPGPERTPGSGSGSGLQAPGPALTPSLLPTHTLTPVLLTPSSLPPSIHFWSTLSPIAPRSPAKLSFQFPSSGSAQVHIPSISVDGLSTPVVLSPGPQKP
How it was run: as §1

[3] = target: T3, GABPA (Homo sapiens, UniProt Q06546 1-454); settings: protein: recombinant; tags: N-terminal GST; dsDNA, one strand shown
T3 sequence: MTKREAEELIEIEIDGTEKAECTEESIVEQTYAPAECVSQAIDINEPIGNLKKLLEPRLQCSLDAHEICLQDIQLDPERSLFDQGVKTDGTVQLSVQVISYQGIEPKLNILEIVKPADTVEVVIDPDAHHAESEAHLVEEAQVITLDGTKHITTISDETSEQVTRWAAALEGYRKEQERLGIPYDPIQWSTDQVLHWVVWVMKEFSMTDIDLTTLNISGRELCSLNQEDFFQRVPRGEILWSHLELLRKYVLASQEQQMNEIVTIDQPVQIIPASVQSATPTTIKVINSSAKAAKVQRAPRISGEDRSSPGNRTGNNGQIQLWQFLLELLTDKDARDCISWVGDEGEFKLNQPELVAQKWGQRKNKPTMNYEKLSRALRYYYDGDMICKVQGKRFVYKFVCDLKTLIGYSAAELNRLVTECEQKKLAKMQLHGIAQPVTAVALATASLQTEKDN
How it was run: as §1

[4] = target: T4, ERG (Homo sapiens, UniProt P11308 1-479); settings: protein: recombinant; tags: N-terminal GST; dsDNA, one strand shown
T4 sequence: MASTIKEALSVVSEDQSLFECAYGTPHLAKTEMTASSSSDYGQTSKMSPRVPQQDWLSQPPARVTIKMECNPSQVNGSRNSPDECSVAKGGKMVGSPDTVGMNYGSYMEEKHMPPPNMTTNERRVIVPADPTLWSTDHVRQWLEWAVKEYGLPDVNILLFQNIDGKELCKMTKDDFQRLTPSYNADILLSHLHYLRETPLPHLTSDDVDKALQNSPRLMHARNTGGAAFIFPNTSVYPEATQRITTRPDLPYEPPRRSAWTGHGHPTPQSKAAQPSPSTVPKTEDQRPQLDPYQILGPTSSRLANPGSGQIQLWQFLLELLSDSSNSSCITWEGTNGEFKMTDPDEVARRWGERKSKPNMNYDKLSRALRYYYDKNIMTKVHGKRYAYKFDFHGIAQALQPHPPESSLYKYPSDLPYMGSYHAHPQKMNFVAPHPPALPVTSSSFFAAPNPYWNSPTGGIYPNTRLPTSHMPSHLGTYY
How it was run: as §1

[5] = target: ELF1 (Homo sapiens, UniProt P32519 1-619); settings: protein: recombinant; tags: N-terminal GST; dsDNA, one strand shown
Chain of ELF1 (P32519 whole entry): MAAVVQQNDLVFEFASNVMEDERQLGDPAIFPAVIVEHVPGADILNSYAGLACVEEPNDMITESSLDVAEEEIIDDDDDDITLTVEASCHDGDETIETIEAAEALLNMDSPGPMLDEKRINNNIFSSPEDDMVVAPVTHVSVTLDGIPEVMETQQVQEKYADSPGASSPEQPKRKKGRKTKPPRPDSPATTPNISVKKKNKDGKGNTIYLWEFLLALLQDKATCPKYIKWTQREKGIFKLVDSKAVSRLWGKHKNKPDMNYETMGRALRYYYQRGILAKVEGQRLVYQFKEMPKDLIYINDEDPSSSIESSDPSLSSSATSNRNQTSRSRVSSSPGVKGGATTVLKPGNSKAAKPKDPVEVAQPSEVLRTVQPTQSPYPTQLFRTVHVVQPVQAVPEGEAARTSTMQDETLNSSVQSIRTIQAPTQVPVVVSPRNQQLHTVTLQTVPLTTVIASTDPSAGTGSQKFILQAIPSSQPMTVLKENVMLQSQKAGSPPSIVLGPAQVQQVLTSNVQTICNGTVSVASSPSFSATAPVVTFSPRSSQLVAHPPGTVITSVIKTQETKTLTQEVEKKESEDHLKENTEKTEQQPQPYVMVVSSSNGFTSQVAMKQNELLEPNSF
How it was run: as §1

[6] = target: T5, EHF (Homo sapiens, UniProt Q9NZC4 1-300); settings: protein: recombinant; tags: N-terminal GST; dsDNA, one strand shown
T5 sequence: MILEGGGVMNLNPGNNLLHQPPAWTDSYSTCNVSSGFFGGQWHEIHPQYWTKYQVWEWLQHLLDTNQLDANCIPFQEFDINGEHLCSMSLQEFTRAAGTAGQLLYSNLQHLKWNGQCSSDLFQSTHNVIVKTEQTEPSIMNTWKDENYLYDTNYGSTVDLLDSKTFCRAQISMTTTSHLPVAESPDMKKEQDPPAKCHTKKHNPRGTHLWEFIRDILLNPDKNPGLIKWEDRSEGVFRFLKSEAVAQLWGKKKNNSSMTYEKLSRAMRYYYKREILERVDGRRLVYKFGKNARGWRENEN
How it was run: as §1

[7] = target: SPI1 (Homo sapiens, UniProt P17947 1-270); settings: protein: recombinant; tags: N-terminal GST; dsDNA, one strand shown
How it was run: as §1

[8] = target: SPIB (Homo sapiens, UniProt Q01892 1-262); settings: protein: recombinant; tags: N-terminal GST; dsDNA, one strand shown
Chain of SPIB (Q01892 whole entry): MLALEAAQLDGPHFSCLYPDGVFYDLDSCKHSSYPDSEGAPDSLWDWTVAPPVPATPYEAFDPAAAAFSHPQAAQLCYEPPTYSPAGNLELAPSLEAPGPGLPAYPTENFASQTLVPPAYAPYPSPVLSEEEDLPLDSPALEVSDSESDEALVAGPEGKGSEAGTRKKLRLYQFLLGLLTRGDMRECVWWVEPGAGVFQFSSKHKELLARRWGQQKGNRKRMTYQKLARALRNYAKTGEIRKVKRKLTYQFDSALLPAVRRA
How it was run: as §1

[9] = target: T6, ELK3 (Homo sapiens, UniProt P41970 1-407); settings: protein: recombinant; tags: N-terminal GST; dsDNA, one strand shown
T6 sequence: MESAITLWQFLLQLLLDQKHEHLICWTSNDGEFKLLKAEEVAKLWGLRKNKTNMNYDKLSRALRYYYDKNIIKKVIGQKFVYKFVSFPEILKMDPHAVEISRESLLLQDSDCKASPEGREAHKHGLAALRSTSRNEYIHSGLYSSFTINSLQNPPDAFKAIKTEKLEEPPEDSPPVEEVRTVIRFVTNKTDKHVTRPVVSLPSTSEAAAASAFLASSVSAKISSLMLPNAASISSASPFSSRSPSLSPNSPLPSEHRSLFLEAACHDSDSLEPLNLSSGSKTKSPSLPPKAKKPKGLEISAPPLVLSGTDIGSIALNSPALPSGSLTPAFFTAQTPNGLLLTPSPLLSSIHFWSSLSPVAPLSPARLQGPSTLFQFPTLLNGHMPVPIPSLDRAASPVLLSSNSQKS
How it was run: as §1

[10] = target: T7, FEV (Homo sapiens, UniProt Q99581 1-238); settings: protein: recombinant; tags: N-terminal GST; dsDNA, one strand shown
T7 sequence: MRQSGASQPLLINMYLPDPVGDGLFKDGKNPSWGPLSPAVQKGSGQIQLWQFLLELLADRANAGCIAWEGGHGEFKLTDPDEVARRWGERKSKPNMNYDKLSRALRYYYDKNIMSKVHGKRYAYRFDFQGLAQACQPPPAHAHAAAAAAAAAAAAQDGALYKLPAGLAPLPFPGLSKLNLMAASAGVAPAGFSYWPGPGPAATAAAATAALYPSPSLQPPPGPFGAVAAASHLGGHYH
How it was run: as §1

[11] = target: ETV5 (Homo sapiens, UniProt P41161 1-510); settings: protein: recombinant; tags: N-terminal GST; dsDNA, one strand shown
Chain of ETV5 (P41161 whole entry): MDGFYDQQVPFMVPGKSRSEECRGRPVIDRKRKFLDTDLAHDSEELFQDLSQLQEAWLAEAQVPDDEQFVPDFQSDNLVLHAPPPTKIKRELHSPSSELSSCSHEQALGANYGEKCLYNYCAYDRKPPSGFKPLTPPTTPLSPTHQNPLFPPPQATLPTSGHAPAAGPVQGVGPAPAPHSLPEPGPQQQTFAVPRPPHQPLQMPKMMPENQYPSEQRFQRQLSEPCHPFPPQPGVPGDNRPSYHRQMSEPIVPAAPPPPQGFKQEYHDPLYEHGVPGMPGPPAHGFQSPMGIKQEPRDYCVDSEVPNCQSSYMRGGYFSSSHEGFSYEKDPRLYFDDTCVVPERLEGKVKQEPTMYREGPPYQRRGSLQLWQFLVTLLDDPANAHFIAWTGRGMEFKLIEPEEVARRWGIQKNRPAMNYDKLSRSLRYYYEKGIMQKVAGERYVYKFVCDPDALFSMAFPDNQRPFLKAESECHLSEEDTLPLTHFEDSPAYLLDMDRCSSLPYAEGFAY
How it was run: as §1

[12] = target: HSF1 (Homo sapiens, UniProt Q00613 1-529); settings: protein: recombinant; tags: N-terminal GST; chain copies: 3; dsDNA, one strand shown
Chain of HSF1 (Q00613 whole entry): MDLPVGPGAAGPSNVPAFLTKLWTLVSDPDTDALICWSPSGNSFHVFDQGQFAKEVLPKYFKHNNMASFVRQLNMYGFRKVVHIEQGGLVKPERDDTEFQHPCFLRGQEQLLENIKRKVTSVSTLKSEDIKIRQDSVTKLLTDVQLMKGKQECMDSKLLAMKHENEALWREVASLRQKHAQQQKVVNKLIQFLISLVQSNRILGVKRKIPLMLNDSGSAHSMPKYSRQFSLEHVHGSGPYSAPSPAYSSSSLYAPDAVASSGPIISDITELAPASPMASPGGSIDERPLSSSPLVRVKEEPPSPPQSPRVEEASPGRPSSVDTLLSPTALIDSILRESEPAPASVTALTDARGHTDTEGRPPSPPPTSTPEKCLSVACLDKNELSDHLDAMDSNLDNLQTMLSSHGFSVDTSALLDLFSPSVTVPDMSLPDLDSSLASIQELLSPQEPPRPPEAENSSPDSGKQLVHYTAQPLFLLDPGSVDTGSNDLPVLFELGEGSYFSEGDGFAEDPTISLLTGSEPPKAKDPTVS
How it was run: as §1

[13] = target: T8, SPIC (Homo sapiens, UniProt Q8N5J4 1-248); settings: protein: recombinant; tags: N-terminal GST; dsDNA, one strand shown
T8 sequence: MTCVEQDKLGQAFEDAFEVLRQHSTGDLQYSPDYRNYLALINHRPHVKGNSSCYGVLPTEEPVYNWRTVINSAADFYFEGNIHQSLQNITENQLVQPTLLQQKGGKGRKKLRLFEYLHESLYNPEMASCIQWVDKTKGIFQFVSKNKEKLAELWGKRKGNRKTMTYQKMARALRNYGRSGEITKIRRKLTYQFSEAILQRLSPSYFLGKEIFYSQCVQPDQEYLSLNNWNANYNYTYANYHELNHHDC
How it was run: as §1

[14] = target: ELF4 (Homo sapiens, UniProt Q99607 1-663); settings: protein: recombinant; tags: N-terminal GST; dsDNA, one strand shown
Chain of ELF4 (Q99607 whole entry): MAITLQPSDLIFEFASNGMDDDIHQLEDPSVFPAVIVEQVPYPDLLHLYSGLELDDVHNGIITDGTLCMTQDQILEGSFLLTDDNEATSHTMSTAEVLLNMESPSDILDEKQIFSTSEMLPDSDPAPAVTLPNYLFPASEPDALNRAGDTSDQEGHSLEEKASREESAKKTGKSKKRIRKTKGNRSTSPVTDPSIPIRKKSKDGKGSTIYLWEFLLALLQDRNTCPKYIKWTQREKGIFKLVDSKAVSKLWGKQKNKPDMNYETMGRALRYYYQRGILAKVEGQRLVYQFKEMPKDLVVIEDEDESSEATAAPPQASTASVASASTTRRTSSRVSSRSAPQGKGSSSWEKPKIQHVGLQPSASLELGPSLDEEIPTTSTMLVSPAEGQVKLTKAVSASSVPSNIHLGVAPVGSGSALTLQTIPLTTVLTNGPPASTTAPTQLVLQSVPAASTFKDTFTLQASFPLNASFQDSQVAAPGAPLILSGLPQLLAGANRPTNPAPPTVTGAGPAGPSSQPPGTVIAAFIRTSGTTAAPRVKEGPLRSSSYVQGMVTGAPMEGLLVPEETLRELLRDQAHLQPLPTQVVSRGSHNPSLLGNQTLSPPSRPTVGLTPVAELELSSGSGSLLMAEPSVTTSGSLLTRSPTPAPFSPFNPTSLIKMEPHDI
How it was run: as §1

[15] = target: T9, ELK4 (Homo sapiens, UniProt P28324-2 1-405); settings: protein: recombinant; tags: N-terminal GST; dsDNA, one strand shown
T9 sequence: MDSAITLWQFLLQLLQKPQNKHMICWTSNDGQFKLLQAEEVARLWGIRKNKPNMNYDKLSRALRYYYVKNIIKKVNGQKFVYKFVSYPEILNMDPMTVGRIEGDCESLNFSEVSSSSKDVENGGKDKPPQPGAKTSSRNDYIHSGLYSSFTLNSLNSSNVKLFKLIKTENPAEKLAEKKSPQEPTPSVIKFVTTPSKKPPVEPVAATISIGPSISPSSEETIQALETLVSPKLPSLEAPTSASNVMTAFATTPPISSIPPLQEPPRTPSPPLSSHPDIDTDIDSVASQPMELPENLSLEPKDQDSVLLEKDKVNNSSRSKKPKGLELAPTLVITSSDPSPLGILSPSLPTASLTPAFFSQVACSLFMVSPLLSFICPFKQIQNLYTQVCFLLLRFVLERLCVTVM
How it was run: as §1

[16] = target: T10, ETV2 (Homo sapiens, UniProt O00321 1-342); settings: protein: recombinant; tags: N-terminal GST; dsDNA, one strand shown
T10 sequence: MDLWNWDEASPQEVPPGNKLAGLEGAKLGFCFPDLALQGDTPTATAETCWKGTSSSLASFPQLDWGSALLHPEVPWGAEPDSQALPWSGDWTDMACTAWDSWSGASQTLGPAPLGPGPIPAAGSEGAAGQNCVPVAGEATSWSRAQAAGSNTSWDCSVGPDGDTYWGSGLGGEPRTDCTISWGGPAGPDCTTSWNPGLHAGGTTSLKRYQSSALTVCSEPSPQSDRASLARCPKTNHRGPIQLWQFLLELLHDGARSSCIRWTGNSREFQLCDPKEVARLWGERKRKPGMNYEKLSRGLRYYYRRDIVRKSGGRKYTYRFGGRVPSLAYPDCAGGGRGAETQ
How it was run: as §1

[17] = target: T11, ELF3 (Homo sapiens, UniProt P78545 1-371); settings: protein: recombinant; tags: N-terminal GST; dsDNA, one strand shown
T11 sequence: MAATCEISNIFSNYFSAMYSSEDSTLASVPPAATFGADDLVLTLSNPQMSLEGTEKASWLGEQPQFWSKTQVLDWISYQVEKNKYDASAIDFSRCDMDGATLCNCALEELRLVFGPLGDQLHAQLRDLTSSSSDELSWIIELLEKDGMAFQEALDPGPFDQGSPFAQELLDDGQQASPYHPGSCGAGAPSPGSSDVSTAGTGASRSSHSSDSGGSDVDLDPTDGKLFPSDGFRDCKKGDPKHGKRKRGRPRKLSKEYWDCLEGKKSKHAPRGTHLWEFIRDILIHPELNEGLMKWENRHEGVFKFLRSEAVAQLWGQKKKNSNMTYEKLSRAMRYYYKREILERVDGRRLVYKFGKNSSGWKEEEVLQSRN
How it was run: as §1

[18] = target: CRX (Homo sapiens, UniProt O43186 1-299); settings: protein: recombinant; tags: N-terminal GST; dsDNA, one strand shown
Chain of CRX (O43186 whole entry): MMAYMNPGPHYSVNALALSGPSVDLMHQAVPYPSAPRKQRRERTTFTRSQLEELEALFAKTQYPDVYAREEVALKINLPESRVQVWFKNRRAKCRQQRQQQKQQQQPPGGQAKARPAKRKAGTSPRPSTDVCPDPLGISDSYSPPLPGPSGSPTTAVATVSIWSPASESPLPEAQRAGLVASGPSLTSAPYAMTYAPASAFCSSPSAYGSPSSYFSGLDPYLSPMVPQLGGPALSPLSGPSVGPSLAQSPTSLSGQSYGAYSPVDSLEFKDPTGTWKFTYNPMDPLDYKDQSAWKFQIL
How it was run: as §1

[19] = target: ETV1 (Homo sapiens, UniProt P50549 1-477); settings: protein: recombinant; tags: N-terminal GST; dsDNA, one strand shown
Chain of ETV1 (P50549 whole entry): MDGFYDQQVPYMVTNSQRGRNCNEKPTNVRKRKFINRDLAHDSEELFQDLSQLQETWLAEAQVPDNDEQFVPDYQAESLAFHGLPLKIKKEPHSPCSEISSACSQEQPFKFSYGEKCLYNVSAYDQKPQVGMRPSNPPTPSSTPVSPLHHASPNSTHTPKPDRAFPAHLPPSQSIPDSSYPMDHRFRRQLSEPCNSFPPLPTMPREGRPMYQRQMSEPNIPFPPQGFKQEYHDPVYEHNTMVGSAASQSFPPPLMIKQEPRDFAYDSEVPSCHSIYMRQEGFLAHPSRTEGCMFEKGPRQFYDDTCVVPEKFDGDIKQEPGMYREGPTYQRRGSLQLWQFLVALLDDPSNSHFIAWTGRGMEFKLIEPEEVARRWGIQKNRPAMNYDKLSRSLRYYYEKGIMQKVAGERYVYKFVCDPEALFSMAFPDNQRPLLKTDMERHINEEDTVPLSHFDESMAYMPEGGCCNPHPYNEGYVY
How it was run: as §1

## TTGCTT
[1]
  binding signal: 1.32 fold enrichment (6-mer frequency, TF over GST control)
[2]
  binding signal: 1.15 fold enrichment (6-mer frequency, TF over GST control)
[3]
  binding signal: 1.36 fold enrichment (6-mer frequency, TF over GST control)
[4]
  binding signal: 1.3 fold enrichment (6-mer frequency, TF over GST control)
[5]
  binding signal: 1.21 fold enrichment (6-mer frequency, TF over GST control)
[6]
  binding signal: 1.2 fold enrichment (6-mer frequency, TF over GST control)
[7]
  binding signal: 1.29 fold enrichment (6-mer frequency, TF over GST control)
[8]
  binding signal: 1.35 fold enrichment (6-mer frequency, TF over GST control)
[9]
  binding signal: 1.26 fold enrichment (6-mer frequency, TF over GST control)
[10]
  binding signal: 1.16 fold enrichment (6-mer frequency, TF over GST control)
[11]
  binding signal: 1.24 fold enrichment (6-mer frequency, TF over GST control)
[12]
  binding signal: 1.1 fold enrichment (6-mer frequency, TF over GST control)
[13]
  binding signal: 1.38 fold enrichment (6-mer frequency, TF over GST control)
[14]
  binding signal: 1.24 fold enrichment (6-mer frequency, TF over GST control)
[15]
  binding signal: 1.24 fold enrichment (6-mer frequency, TF over GST control)
[16]
  binding signal: 1.16 fold enrichment (6-mer frequency, TF over GST control)
[17]
  binding signal: 1.31 fold enrichment (6-mer frequency, TF over GST control)
[18]
  binding signal: 1.24 fold enrichment (6-mer frequency, TF over GST control)
[19]
  binding signal: 1.25 fold enrichment (6-mer frequency, TF over GST control)
